Measurements as given in PubChem BioAssay AID651610 (Broad Institute, 2012).
Hit rate of the full screen: of about 360,000 compounds, about 3,900 (1.1%) were called active. Only a selection was taken, and actives are over-represented in it overall. Values without a mark were called inactive.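 How the source made its calls: active means mean replicate inhibition score of at least 50 and every replicate individually at or above 50; inconclusive means only one of the two criteria met; inactive means mean below 50 and not all replicates reaching 50.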

Assay: inhibitors of HIV-1 Env-driven cell-cell fusion, primary screen, HeLa-JRFL effector, CEM21 target cells, luciferase (AID 651610);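 further: 0% = plate neutral controls and 100% = maraviroc near 300 nM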
Details: active compounds read high; at 16.7 µM unless noted

| SMILES | inhibition |
| --- | --- |
| C[C@@H]1CN([C@H](C)CO)C(=O)c2cc(NC(=O)c3ccncc3)ccc2O[C@H]1CN(C)Cc1ccc(Oc2ccccc2)cc1 | -5.1% |
| CN1C(=O)c2cc(NC(=O)c3ccc4c(c3)OCO4)ccc2OC[C@@H]2O[C@H](CC(=O)O)CC[C@H]21 | -18.9% |
| C[C@H]1CN([C@@H](C)CO)C(=O)c2cc(-c3cccc(C(=O)N(C)C)c3)cnc2O[C@H]1CN(C)S(=O)(=O)c1ccccc1 | -10.1% |
| Fc1ccc(N2N=C(c3cccs3)CC2c2ccco2)c(F)c1 (stereo not drawn) | 55.9% [at 12.3 µM] (active) |
| COc1ccc(-c2cnc3c(c2)C(=O)N([C@@H](C)CO)C[C@H](C)[C@H](CN(C)C(=O)Cc2cccnc2)O3)cc1 | -3.34% |
| CO[C@H]1CN(C)C(=O)c2cc(NC(=O)c3ccccc3)ccc2OC[C@H](C)NC[C@H]1C | -18.7% |
| CN(C(=O)CC(NC(=O)c1ccccc1)(c1ccccc1)c1ccccc1)c1ccccc1 | 68.6% [at 12.3 µM] (active) |
| Cc1noc(C)c1S(=O)(=O)Nc1ccc2c(c1)CC(=O)N([C@H](C)CO)C[C@H](C)[C@H](CN(C)S(=O)(=O)c1cn(C)cn1)O2 | -15.2% |
| CCCCCCCNC(=O)C1(CC2CC(c3cccc(Br)c3)=NO2)CCN(C(=O)c2cc(OCC)c(OCC)c(OCC)c2)CC1 (stereo not drawn) | 28.1% [at 12.3 µM] |
| Cc1ccc(CN(CC(=O)NC2CCCCC2)C(=O)c2csnn2)cc1 | -2.9% [at 12.3 µM] |
| CS(=O)(=O)N(CC(=O)NC1CCCC1)Cc1ccc(F)cc1 | 12.4% [at 12.3 µM] |
| COC(=O)[C@]12C[C@H](CC(=O)NCCC(C)C)C(=O)N(CCc3ccc(OC)c(OC)c3)C1=C[C@H](C(C)(C)C)O[C@@H]2C | 14.5% [at 12.3 µM] |
| COc1ccc2c3c([nH]c2c1)[C@@H](CO)N(C(=O)c1ccccc1)CC31CCN(Cc2cccnc2)CC1 | -8.66% |
| COc1ccc(NC(=O)N(C)C[C@@H]2Oc3ccc(NC(=O)Cc4cn(C)c5ccccc45)cc3CC(=O)N([C@@H](C)CO)C[C@H]2C)cc1 | -18.3% |
| COc1ccc(-n2c(C)cc(C(=O)COC(=O)c3cc(OC)c(OC)cc3NC(=O)c3cccs3)c2C)cc1 | -7.79% [at 12.3 µM] |
| CN(CC(=O)NCc1cccnc1)S(=O)(=O)c1cc(Cl)ccc1Cl | 2.11% [at 12.3 µM] |
| Cc1ccc(-c2noc(CSc3nnc(-c4ccncc4)n3-c3ccc(F)cc3)n2)cc1 | 62.8% [at 12.3 µM] (active) |
| C=CCn1c(C)cc(C2=NNC(=NCC)SC2)c1C | 68.8% [at 12.3 µM] (active) |
| CCCOc1cccc(C(=O)NCCCNC(=O)c2cccnc2)c1 | 11.1% [at 12.3 µM] |
| CO[C@H]1CN(C)C(=O)c2cc(NS(=O)(=O)c3ccccc3)ccc2OC[C@H](C)N(C(=O)NC(C)C)C[C@@H]1C | -19% |
| O=C(CCS(=O)(=O)c1ccccc1)NC1CCCC1 | 11.3% [at 12.3 µM] |
| CCC(=O)N1C[C@H](C)[C@H](OC)CN(C)C(=O)c2cc(NC(=O)Nc3cccc(F)c3)ccc2OC[C@@H]1C | -5.04% |
| O=C(NCc1ccccc1)[C@H]1CCCN1C(=O)[C@@H]1CCCN1C(=O)c1ccc(Cl)cc1Cl | -35.2% [at 12.3 µM] |

| SMILES | inhibition |
| --- | --- |
| COc1ccc(C2CC(c3cccs3)Nc3nnnn32)cc1 (stereo not drawn) | 15.5% [at 12.3 µM] |
| CC1(C)C(=O)Nc2ccccc2N1C(=O)COC(=O)Cn1cnc2ccccc2c1=O | -40.1% [at 12.3 µM] |
| CO[C@@H]1CN(C)C(=O)c2cc(NS(=O)(=O)c3cccc(Cl)c3)ccc2OC[C@@H](C)NC[C@@H]1C | 0.008% |
| S=C(NCc1ccc(Cl)cc1)NC12CC3CC(CC(C3)C1)C2 | 103% [at 12.3 µM] (active) |
| CCC(=O)N[C@H]1C=C[C@@H](CC(=O)NCC2CCCCC2)O[C@H]1CO | 4.15% |
| C[C@@H]1CN([C@H](C)CO)C(=O)c2cc(N(C)C)ccc2O[C@@H]1CN(C)S(=O)(=O)c1cn(C)cn1 | 4.03% |
| CC(=O)c1ccc(S(=O)(=O)N2CCN(C(=O)/C=C/c3ccc4ccccc4n3)CC2)cc1 | 21.1% [at 12.3 µM] |
| O=c1c2c3c(sc2n(CCN2CCCC2)c(=O)n1Cc1ccccc1)CCCCC3 | 46.8% [at 12.3 µM] |
| C[C@@H]1CN([C@H](C)CO)C(=O)Cc2cc(NC(=O)Cn3cnnn3)ccc2O[C@H]1CN(C)Cc1ccc(C(F)(F)F)cc1 | 3.54% |
| Cn1cccc1Cc1nnc(SCC(=O)NCCc2ccccc2)n1-c1ccc(F)cc1 | 16% [at 12.3 µM] |
| COc1ccc(CNc2nccs2)cc1 | -9.44% [at 12.3 µM] |
| Cc1ccc(S(=O)(=O)NCCC(=O)OCC(=O)N(C)c2ccccc2)cc1 | -4.53% [at 12.3 µM] |
| COc1ccc([Si](C)(C)[C@@H]2[C@@H](CCO)O[C@]3(C(=O)N(Cc4ccccc4)c4ccc(N5CCC5=O)cc43)[C@H]2C)cc1 | 15.1% |
| C[C@H]1CCCCO[C@@H](CN(C)C(=O)c2ccccc2)[C@@H](C)CN([C@@H](C)CO)C(=O)c2cc(NS(=O)(=O)c3ccccc3)ccc2O1 | -27.7% |
| CCCCC1(C(=O)OCC)NC(c2ccc(O)cc2)C2C(=O)N(c3ccccc3)C(=O)C21 (stereo not drawn) | 2.85% [at 12.3 µM] |
| Nc1ccn(CC(=O)N2CCN(c3ccccn3)CC2)c(=O)n1 | 15.1% [at 12.3 µM] |
| Cc1ccc(S(=O)(=O)Nc2ccc3c(c2)C(=O)N([C@H](C)CO)C[C@@H](C)[C@@H](CN(C)S(C)(=O)=O)OCCCC[C@@H](C)O3)cc1 | -1.67% |
| CCN1C(=O)[C@@H]2[C@@H](c3ccc(-c4ccccc4)cc3)N3CCCC[C@@]3(C(=O)OC)[C@@H]2C1=O | -3.15% [at 12.3 µM] |
| C[C@@H]1CN([C@H](C)CO)C(=O)Cc2cc(NC(=O)Nc3ccc(F)cc3)ccc2O[C@@H]1CN(C)C(=O)Nc1ccc2c(c1)OCO2 | 8.43% |
| C[C@@H]1CN([C@@H](C)CO)C(=O)c2cc(NC(=O)C3CCCCC3)ccc2O[C@@H](C)CCCCO[C@@H]1CN(C)Cc1ccc(C(=O)O)cc1 | 10.8% |
| CCN(CC)CCN(C(=O)c1ccc(N2C(=O)CCC2=O)cc1)c1nc2cc3c(cc2s1)OCO3 | 13.5% [at 12.3 µM] |
| C[C@H](CO)N1C[C@H](C)[C@@H](CN(C)S(=O)(=O)c2ccc(Cl)cc2)Oc2ccc(NS(=O)(=O)c3cccs3)cc2CC1=O | -22% |
| O=C(Nc1cccn(Cc2ccccc2Cl)c1=O)NC1CCCCC1 | -4.39% [at 12.3 µM] |

| SMILES | inhibition |
| --- | --- |
| COc1ccc(N2C(=O)C(CC(=O)Nc3ccccc3)N(Cc3ccc(OC)c(OC)c3)C2=O)cc1 (stereo not drawn) | 56.7% [at 12.3 µM] (active) |
| CC1(C(=O)N/N=C/c2cc3c(cc2Br)OCO3)CC1(Br)Br (stereo not drawn) | 102% [at 12.3 µM] (active) |
| Cn1c(SCc2ccc(F)cc2)nnc1-c1ccncc1 | 8.23% [at 12.3 µM] |
| CN(C)C(=O)c1cccc(-c2ccc3n(c2=O)C[C@H]2N[C@@H]3[C@@H](C(=O)NC3CCC3)[C@@H]2CO)c1 | 4.81% |
| Cc1ccc(S(=O)(=O)N(C)C[C@H]2Oc3ccc(NC(=O)CCC(F)(F)F)cc3C(=O)N([C@@H](C)CO)C[C@H]2C)cc1 | 9.23% |
| CCCN(C)C[C@@H]1Oc2cc(-c3cccc(C#N)c3)ccc2S(=O)(=O)N([C@@H](C)CO)C[C@@H]1C | 1.91% |
| c1ccc2c(c1)OCC(CNc1ncnc3nc[nH]c13)O2 (stereo not drawn) | 72.9% [at 12.3 µM] (active) |
| CCN1C(=O)[C@H]2[C@@H](c3ccc(C)cc3)N3C(=O)N(c4cccc(Br)c4)C(=O)[C@@]3(CC)[C@H]2C1=O | 82.7% [at 12.3 µM] (active) |
| CN(C)CCN(C(=O)C1=COCCO1)c1nc2ccc(Cl)cc2s1 | -71.9% [at 12.3 µM] |
| CCC(CC)COC(=O)C1=C(C)NC(=O)NC1c1ccc([N+](=O)[O-])cc1 (stereo not drawn) | 29.9% [at 12.3 µM] |
| COc1ccc2c3c([nH]c2c1)[C@H](CO)N(C(=O)Nc1ccc(F)cc1)CC31CN(S(=O)(=O)c2cccc(F)c2)C1 | -38.9% |
| COc1ccc(CNc2ncnc3ccccc23)cc1 | 77% [at 12.3 µM] (active) |
| O=C(Nc1cc(Cl)cc(Cl)c1)N[C@H]1CC[C@@H](CCNS(=O)(=O)c2cccc(F)c2)O[C@H]1CO | 0.313% |
| C[C@@H]1CN([C@H](C)CO)C(=O)c2ccccc2-c2ccccc2CO[C@H]1CN(C)C(=O)CCC(F)(F)F | -2.05% |
| CC(=O)c1ccc(S(=O)(=O)N2CCN(c3nc4c(C)c(C)ccc4cc3C#N)CC2)cc1 | 82.5% [at 12.3 µM] (active) |
| O=C(NCc1ccncn1)[C@@H]1[C@@H](CO)[C@@H]2Cn3c(ccc(-c4ccc(F)cc4)c3=O)[C@@H]2N1CC1CC1 | -1.91% |
| CCCOc1ccc(N2C(=O)CC(N(CCc3ccc(S(N)(=O)=O)cc3)C(C)=O)C2=O)cc1 (stereo not drawn) | 19.9% [at 12.3 µM] |
| CN(C(=O)CCN1C(=O)/C(=C/c2ccccc2F)SC1=S)C1CCS(=O)(=O)C1 (stereo not drawn) | -6.28% [at 12.3 µM] |
| C[C@@H]1CN([C@@H](C)CO)C(=O)c2cc(-c3cncnc3)cnc2O[C@@H]1CN(C)Cc1ccncc1 | 1.5% |
| C/C=C/c1ccc([C@@H]2[C@@H](CO)N(C(=O)CN(C)C)C23CN(C(=O)C2CCCC2)C3)cc1 | 25.3% |
| CCOC(=O)c1c(NC(=O)C(C)Sc2c[nH]c3ccccc23)sc2c1CCC2 (stereo not drawn) | 67% [at 12.3 µM] (active) |
| N#Cc1ccc(C(c2nnnn2CCc2ccccc2)N2CCCCCC2)cc1 (stereo not drawn) | 90.5% [at 12.3 µM] (active) |
